Experimental data from PubChem BioAssay (NCI).
This is part of a sample that, as a whole, favours compounds with a hit. Of some 79,000 tested, about 15% had one in any assay. Values without a mark were called inactive. Calls of active or inactive are those of the source. No stated cut-off is given here; in the data, active means growth inhibition above about 70%; inactive means the rest.

Assay: NCI Yeast Anticancer Drug Screen. Data for the rad50 strain (AID 155);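 further: 0% = growth of vehicle-only cultures of the same strain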
Conditions: S. cerevisiae rad50 strain growth inhibition, hits give high values
Method: Growth inhibition of yeast strains with defined genetic alterations is measured as a screen for potential anti-cancer activity. Selected strains with alterations in DNA damage repair or cell cycle control were exposed to compounds and growth inhibition was measured relative to vehicle treated controls. The strain used in this assay is rad50

[1] = at 5.0 µM (retest, dose inferred, filed as 0.5)
[2] = at 50.0 µM (retest, dose inferred, filed as 5.0)

Compound	growth inhibition [1]	growth inhibition [2]	growth inhibition (at 50.0 µM)
CCOC1(OCC)Oc2c(Cl)c(Cl)c(Cl)c(Cl)c2OC1(OCC)OCC	11%	97% (active)	98.3% (active)
O=C1NN(C2=NNC3(C(=O)N2)c2ccccc2-c2ccccc23)C(c2ccccc2)=N/C1=C/c1ccc(O)cc1	1%	-14%	21.4%
CC(=O)N(C1=C(Cl)C(=O)c2ccccc2C1=O)c1ccc(Cl)cc1	98% (active)	99% (active)	97.8% (active)
COC/C=N/Nc1ccc([N+](=O)[O-])cc1	90% (active)	98% (active)	98.6% (active)
CCOC(=O)c1ccc([N+](=O)[O-])o1	5%	24%	94.4% (active)
Cn1c(N)c(NC(=O)CCl)c(=O)n(C)c1=O	21%	20%	16.4%
CCN(CC)CC(C)(C)C(=O)/C=C/c1ccc(Cl)c(Cl)c1	6%	98% (active)	97.9% (active)
O=C1SCCN1/N=C/c1ccc([N+](=O)[O-])o1	30%	85% (active)	85.8% (active)
c1cc[c]([Sn]([NH]c2ncnc3[nH]cnc23)([NH]c2ncnc3[nH]cnc23)[c]2ccccc2)cc1	-10%	93% (active)	71% (active)
COc1ccc([C@H]2c3cc4c(cc3OC(O)(CO)[C@H]2C(=O)O)OCO4)c(OC)c1 (some centres not stated) (tested in a mixture with another compound)	9%	63%	57%
Cc1[nH]c2ccccc2c1/C=C1\C(=O)C2CCC1C2 (configuration not stated)	-7%	75% (active)	95.4% (active)
CC(CO)[C@H]1OC(=O)C=C2[C@@]13O[C@@H]3[C@H]1OC(=O)[C@@]3(C)[C@H]4O[C@H]4C[C@@]2(C)[C@@H]13 (some centres not stated)	51%	98% (active)	89.8% (active)
Clc1ccc2oc(N3CCCCC3)nc2c1	4%	7%	98.8% (active)
O=C(Nc1ccccc1)OCCc1ccc(Br)cc1	-10%	-9%	13.2%
